ugtP null kill: compounds lethal to S. aureus RN4220 ugtP deletion mutant; OD600 growth, 16 h; growth inhibition, % (test concentration not listed); hit rate 0.54% among 330,000; AID 1259309; in the data active means growth inhibition above about 68%;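 further: plate controls were untreated wells for no effect and antibiotic for full effect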
BJeLR viability: kills HRASV12-expressing BJeLR cells; BJeLR (HRASV12) viability, CellTiter-Glo ATP luminescence, 48 h; inhibition, % (concentration not given with the values); hit rate 0.17% among 300,000; AID 1554; in the data active means inhibition above about 50%
Yp Topo-I inh: Y. pestis Topo-I inhibition via cleavage products; Y. pestis Topo-I cleavage product accumulation, plate reader; activity, % at 10 µM; hit rate 0.064% among 360,000; AID 504884; in the data active means activity above about 50%, passing the limit was not always enough
PfHsp40 rescue: compounds rescuing yeast from Plasmodium falciparum HSP40 toxicity | S. cerevisiae expressing PfHsp40, growth rescue, ATP luminescence | growth rescue, % at 12.5 µM | hit rate 0.68% among 340,000 | AID 504582; in the data active means growth rescue above about 28%, passing the limit was not always enough;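 further: yeast W303a lacking pdr1 and pdr3 grown in galactose medium; growth measured after three days at 30 °C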
Sa RN4220 lethal: kills Staphylococcus aureus RN4220; S. aureus RN4220 growth, OD600, 16 h; inhibition, % (no concentration beside the values); hit rate 0.33% among 330,000; AID 1259311; in the data active means inhibition above about 85%;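 further: plate controls were untreated cells for no effect and reference antibiotic for full effect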
PrP UTR inh: suppresses PrP 5' UTR mRNA reporter expression | cell-based PrP 5' UTR mRNA reporter, plate reader | hit rate 0.35% among 340,000 | inhibition, % (test concentration not listed); in the data active means inhibition above about 52%; further: 0 = median of the neutral control wells
An asterisk follows results filed as active; . = no result shown. Hits are enriched below; roughly 1.4% of the tested compounds scored in any of these assays.

SMILES	ugtP null kill	BJeLR viability	Yp Topo-I inh	PfHsp40 rescue	Sa RN4220 lethal	PrP UTR inh
Nc1nc(NCCO)nc(N2CCCCCC2)c1[N+](=O)[O-]	18	1	-7	-2	27	-11
Cc1ccc(-n2nnnc2-c2ccccc2)cc1	1	-8	4	3	1	-25
CCCCC(CC)COC(=O)c1ccccc1C(=O)OCC(CC)CCCC (stereo not drawn)	10	.	61*	2	2	-15
O=C(C#Cc1cccc([N+](=O)[O-])c1)c1ccccc1	98*	5	4	5	75	-12
Cc1ccc(CSc2ncnc3c2cnn3Cc2ccccc2)cc1	90*	2	25	0	-4	-17
CCCc1cc(=O)oc2c(CNc3ccc(OCC)cc3)c(O)ccc12	14	8	0	48*	5	-11
Cc1ccc(C2CC=C(C(=O)O)C(c3ccc(Cl)cc3)N2S(=O)(=O)c2ccc(C)cc2)cc1 (stereo not drawn)	41	.	.	.	14	.
COc1ccc(/C=C2\SC(=S)N(CCC(=O)NCCCn3ccnc3)C2=O)cc1	0	4	10	0	4	-16
COc1ccccc1N1C(=O)CC(N2CCc3ccccc32)C1=O (stereo not drawn)	0	-14	5	-2	2	-20
Nc1ccc(C(=O)O)cc1[N+](=O)[O-]	3	21	2	0	1	3
Clc1ccccc1CN1CCN(N=CC=Cc2ccco2)CC1	2	.	.	.	3	.
COc1ccc(NC(=O)CN2CCN(c3nc(-c4ccc(F)cc4)cs3)CC2)c(OC)c1	-10	5	54*	1	1	-15
O=C(COC(=O)c1cnc(Cl)c(Cl)c1)NCCC1=CCCCC1	8	-2	2	30*	3	-1
CCN1C(=NCCc2ccc(Br)cc2)NC(c2ccccc2)C(C(=O)OC)C1C (stereo not drawn)	-25	.	.	.	-2	.
Cc1ccc(CNC(=O)C2COc3ccccc3O2)cc1 (stereo not drawn)	8	3	0	103*	1	-37
CCN1C(=O)C2C(c3ccc(-c4ccc(OC)cc4)c(OC)c3)N3CCCC[C@@]3(C(=O)OC)C2C1=O (stereo partly drawn)	10	.	.	.	0	.
CCn1c2c(c(=N)c3c1CCC3)CCCC2	9	-28	-8	.	3	.
COc1cnc(-c2ccccn2)nc1Sc1ccc(F)cc1	-3	-2	7	37*	6	-15
CCCCCn1c(=O)c(C(=O)Nc2ncccc2C)c(O)c2ccccc21	101*	-9	-7	1	53	-4
Cc1ccc2[nH]c(C)c(C=NNc3nc4ccccc4s3)c2c1	99*	.	.	.	100*	.
O=[N+]([O-])c1ccc(Nc2ccccc2)c2nonc12	.	7	-1	-1	.	0
CCN(CC)c1nc2ccccc2n(Cc2cccc(OC)c2)c1=O	91*	4	36	0	-6	-2
O=C(Nc1cccc(Cl)c1N1CCCC1)c1ccc(Br)o1	45	-2	9	0	3	-18
Cn1cnc([N+](=O)[O-])c1Sc1ncnc2nc[nH]c12	3	69*	16	1	3	1
COc1ccc(NC(=O)N(C)CC2Oc3ccc(NC(=O)c4ccncc4)cc3C(=O)N(C(C)CO)CC2C)cc1 (stereo not drawn)	0	.	.	.	4	.
SMILES	ugtP null kill	BJeLR viability	Yp Topo-I inh	PfHsp40 rescue	Sa RN4220 lethal	PrP UTR inh
Cc1ccc(S(=O)(=O)Nc2ccc(O)c3ncccc23)cc1	-2	3	3	188*	5	-18
CC(C)CC(CSc1ccccc1)N1CCN(CC(C)C)CCC1=O (stereo not drawn)	3	.	.	.	3	.
COc1ccc2c(c1)OCC1C2N2C(=O)CN(CC3CCCO3)C(=O)[C@@]2(C)C1c1ccccc1 (stereo partly drawn)	7	.	.	.	7	.
COC(=O)C=CCC(C)OS(N)(=O)=O (stereo not drawn)	3	.	.	.	5	.
CCCCNc1c(-c2ccc(OC)c(Sc3ccc(OC)cc3)c2)nc2cnccn12	13	.	29	0	-1	-1
COc1ccc(CCNc2nnc(Sc3nnnn3-c3ccccc3)s2)cc1OC	8	60*	19	1	0	-11
COc1cccc(N/N=C/c2cccc(Br)c2O)c1	.	4	-30	16	.	-117
O=c1c2ccccc2c(-c2ccccc2)nn1Cc1c(Cl)cccc1Cl	96*	3	3	1	-13	1
C#CCOCCOCCOCCNc1nc(N2CCN(C(=O)C(CCC(=O)O)n3cc(C(N)Cc4ccc(O)cc4)nn3)CC2)nc(N2CCN(C(=O)C(C(C)CC)n3cc(C(N)Cc4ccc(O)cc4)nn3)CC2)n1 (stereo not drawn)	3	.	.	.	4	.
C=CCOc1ccc2c(c1)CCC1C2CCC2(C)C(O)C(O)CC12 (stereo not drawn)	84*	.	8	5	-8	-50
CC1CN(S(=O)(=O)c2ccc(C(=O)NCCCn3ccnc3)cc2)CC(C)O1 (stereo not drawn)	3	71*	-19	.	-1	-17
CC1OC(n2cc(F)c(=O)[nH]c2=O)C(O)C1O (stereo not drawn)	97*	.	.	.	76	.
CC1CN(C(=O)CCC(=O)NCc2ccc(F)cc2)c2ccccc2S1 (stereo not drawn)	-1	4	15	1	5	3
O=C(C=Cc1ccccc1)N1CCC(Cc2ccccc2)CC1	-10	.	.	.	1	.
Clc1ccc(OCc2nc(-c3ccncc3)no2)c(Br)c1	0	-2	27	597*	-1	-88
Cc1csc2nc(O)c(C(=O)NC3CCCCC3)c(=O)n12	2	8	10	165*	6	1
CCn1c(C=Cc2ccccc2)nc2ccccc2c1=O	-25	.	.	.	11	.
O=c1[nH]c(-c2ccccn2)nc2sc(-c3ccccc3)cc12	100*	41	-10	177*	100*	-60
O=C(O)c1nn(Cc2ncc(-c3cccc(Cl)c3)o2)c(=O)c2ccccc12	-11	-1	52*	-1	2	-11
COc1ccc(C2C=C3CN(C(=O)OC(C)(C)C)S(=O)(=O)C3CC2OC(=O)c2ccc(C(F)(F)F)cc2)cc1 (stereo not drawn)	9	.	.	.	4	.
CC(C)n1c(O)c(C2c3cc(Cl)ccc3Oc3[nH]c(=O)n(C(C)C)c(=O)c32)c(=O)[nH]c1=O (stereo not drawn)	2	22	3	281*	36	-18
NS(=O)(=O)c1ccc(N2N=C(c3ccccc3)CC2c2cccc(F)c2)cc1 (stereo not drawn)	-26	-10	11	5	11	-21
O=C(Nc1ccc(C2=NCCN2)cc1)c1ccc(C(=O)Nc2ccc(C3=NCCN3)cc2)c([N+](=O)[O-])c1	.	4	-39	125*	.	-10
O=C(CNC(=O)c1ccc(Br)o1)NCc1ccc(Cl)cc1Cl	-1	-1	3	52*	0	-3
CCNC(=S)Nc1cc(-c2ccc(Cl)cc2)[nH]n1	10	7	3	122*	10	-14
Cn1c2c(c(=O)n(C)c1=O)[C@@]1(C(=O)Nc3ccccc31)C(C#N)=C(N)O2	29	4	3	1	87*	-16
COc1cccc(C=NNC(=O)c2cc(OCC(F)(F)F)ccc2OCC(F)(F)F)c1	3	.	.	.	2	.

Source: PubChem (several laboratories)
